Consider 49 compounds from PubChem BioAssay AID1851 (National Center for Advancing Translational Sciences (NCATS), 2009).

The whole screen tested about 16,000 compounds, of which about 4,000 (25%) were called active. Not shown: some 26% with an inconclusive outcome. These entries were drawn from the full list. Values without a mark were called inactive. Calls come from the whole dose curve; as a rule, active = well fitted curve in the direction sought with a large enough effect; inconclusive = small, poorly fitted or top-dose-only effect, or effect the other way; inactive = no such curve, though single readings can be large or run the other way.
% is set by controls: 0 for no effect and ±100 for the full control effect.

The target in the assay is Cytochrome P450 2C9 (Homo sapiens) (UniProt P11712). The assay is described as follows: Cytochrome panel assay with activity outcomes. The settings on record: recombinant CYP, pro-luciferin dealkylation, luminescence, p450-cyp2c9; series mostly up to 57.1 µM; activity, negative = inhibition: at the top concentration.
Chain of Cytochrome P450 2C9 (Homo sapiens) (P11712 whole entry, looked up): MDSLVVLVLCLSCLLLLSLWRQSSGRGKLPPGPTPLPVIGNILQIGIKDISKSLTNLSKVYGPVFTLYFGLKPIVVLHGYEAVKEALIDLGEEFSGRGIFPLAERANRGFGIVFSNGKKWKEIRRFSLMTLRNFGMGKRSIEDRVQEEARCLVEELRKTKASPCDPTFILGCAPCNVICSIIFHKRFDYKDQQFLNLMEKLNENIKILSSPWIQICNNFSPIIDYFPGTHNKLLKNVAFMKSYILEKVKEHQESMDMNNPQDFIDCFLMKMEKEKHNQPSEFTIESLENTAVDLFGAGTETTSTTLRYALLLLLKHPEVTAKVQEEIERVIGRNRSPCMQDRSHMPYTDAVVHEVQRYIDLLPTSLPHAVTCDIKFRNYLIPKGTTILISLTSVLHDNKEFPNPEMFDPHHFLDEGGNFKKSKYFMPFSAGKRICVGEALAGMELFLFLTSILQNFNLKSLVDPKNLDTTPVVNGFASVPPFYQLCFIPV
For the compound `Cc1ccc(S(=O)(=O)Oc2cc(S(=O)(=O)O)cc3cc(S(=O)(=O)O)cc(N)c23)cc1`, the activity, negative = inhibition was -5.74% [at 11.4 µM].
With `Cc1cc(Cl)nc(NC(=O)CSc2ccc(Cl)cc2)n1`, the activity, negative = inhibition is -1.09% [at 11.4 µM].
For `NC1=C(O)C(=O)[C@H](c2c[nH]c3ccc(OCc4ccccc4)cc23)O1`, the activity, negative = inhibition was -27.4% [at 11.4 µM].
As for `C=CCCC(=O)Nc1nc(C)c(-c2csc(Nc3ccc(Cl)cc3)n2)s1`, the AC50 (in general, the midpoint of the concentration-response curve, whichever way the signal moves) was 10 µM (active).
For the compound `Cc1ccc(Nc2ccc(-n3ccnc3)nn2)cc1C`, the AC50 is 0.0794 µM (active).
Regarding `Cn1c(=O)c2[nH]c(-c3ccccc3)nc2n(C)c1=O`, the “activity, negative = inhibition” value was -14.3%.
Regarding `OCCN1CCN(CCC=C2c3ccccc3Sc3ccc(Cl)cc32)CC1`, the activity, negative = inhibition was -0.458% [at 25.6 µM].
For `O=S(=O)(O)c1cc(O)c2c(N=Cc3ccccc3O)cc(S(=O)(=O)O)cc2c1`, the AC50 is 3.16 µM (active).
For `O=[N+]([O-])c1cc(/C=N/N2CCN(C3c4ccccc4-c4ccccc43)CC2)ccc1Cl`, the “activity, negative = inhibition” value is -13.6%.
Take `O=C(c1cc(C(F)(F)F)cc(C(F)(F)F)c1)N1CCC2(CCCN(Cc3nccs3)C2)CC1`: the “activity, negative = inhibition” value is 29.9%.
Take `Cc1cccc(Nc2ccccc2C(=O)O)c1C`: the AC50 is 7.94 µM (active).
For the compound `COc1ccc(Oc2nc(C)cc(C)c2S(=O)(=O)c2ccc(C)cc2)cc1`, the half-maximal activity concentration (AC50) is 14.1 µM (active).
On to `O=S(=O)(NCc1cc(-c2ccccc2)no1)c1ccc(Cl)cc1`, for which the “activity, negative = inhibition” value was -25.6%.
As for `O=[N+]([O-])c1ccc2ncccc2c1CCc1c([N+](=O)[O-])ccc2ncccc12`, the activity, negative = inhibition was 13% [at 11.4 µM].
As for `COc1ccc(NC(=O)c2ccc(-c3ccc(-c4noc(C)n4)cc3C)cc2)cc1OCCN(C)C`, the “activity, negative = inhibition” value is -5.88%.
`Cc1ccc(NC(=O)C(=O)NCc2ccc(/C=C(/C#N)C(=O)NCc3cccnc3)o2)cc1`: the AC50 is 0.631 µM (active).
As to `CC(=O)N[C@@H](Cc1c[nH]c2ccccc12)C(=O)OCc1cc(C(F)(F)F)cc(C(F)(F)F)c1`, the “activity, negative = inhibition” value is 2.21%.
As to `CC(C)C(=O)N/N=C/c1ccc(OCc2ccccc2)cc1`, the “activity, negative = inhibition” value was -7.85%.
Consider `O=C(Nc1ccc(Br)cc1)c1ccc(CSC2=NCCS2)cc1`, for which the AC50 was 7.08 µM (active).
Take `Cc1ccccc1NS(=O)(=O)c1ccc2[nH]cc(C(=O)NCCCN3CCOCC3)c(=O)c2c1`: the AC50 is 12.6 µM (active).
Turning to `COC(=O)N1CCC2(CCN(Cc3cc(C(F)(F)F)cc(C(F)(F)F)c3)CC2)CC1`, the “activity, negative = inhibition” value was -4.53%.
The same measure, in the same setting: for `CCCN(CC1CC1)c1nc(C)nc(Nc2c(Cl)cc(Cl)cc2Cl)c1Cl` the value was -24.6%.
Take `O=C(c1csnn1)N1CCC2(CCN(Cc3nccs3)CC2)CC1`: the “activity, negative = inhibition” value is 2.1%.
In the case of `NCC(=O)Nc1ccc(Cl)cc1C(=O)c1ccc[nH]1`, the “activity, negative = inhibition” value is -20.4% [at 11.4 µM].
On the same count and under the same terms, the value for `O=C1[C@@H]2[C@@H](C(=O)N1c1ccc(OCc3ccccc3)cc1)[C@@H]1c3ccccc3[C@@H]2[n+]2ccccc21` was 0.978% [at 11.4 µM].
In the case of `O[C@@H](C1=C/C(=C\c2ccncc2)c2ccccc21)c1ccncc1`, the AC50 was 0.1 µM (active).
Consider `CCS(=O)(=O)N1CCC(C(=O)NCc2ccco2)CC1`, for which the “activity, negative = inhibition” value was -2.6%.
As for `C[N+](C)(C)CC(=O)O`, the “activity, negative = inhibition” value was 6.18%.
For the compound `C/C(CCN1CCc2nc(-c3ccccc3)c(-c3ccccc3)cc2C1)=N\O[C@@H](C)c1cn([C@H](CO)Cc2ccccc2)nn1`, the activity, negative = inhibition was -23.3% [at 11.4 µM].
Take `CC(=O)OC[C@@H]1O[C@H](C/C=N\OC[C@@H](O)COCc2ccco2)C=C[C@@H]1OC(C)=O`: the “activity, negative = inhibition” value is 24.5% [at 11.4 µM].
As for `COc1ccccc1NC(=O)N1CCC(c2nnc(SCC(N)=O)n2C)CC1`, the “activity, negative = inhibition” value is 8.31%.
With `CCNc1ncc2nc(-c3ccccc3)c(=O)n(C)c2n1`, the AC50 was 12.6 µM (active).
`N#CCCn1c(=O)c(CCc2ccccc2)nc2cnc(Oc3cccc(Cl)c3)nc21`: the AC50 was 3.16 µM (active).
`CC1(C)CC(=O)C2=C(C1)N(Cc1ccccc1)C(=O)C2(O)C(F)(F)F` (centres undefined): the “activity, negative = inhibition” value is -15.3%.
`CC(C)(C)c1ccc(OC(=O)Nc2ccc(O)c(C(=O)O)c2)cc1`: the activity, negative = inhibition was -20.8% [at 11.4 µM].
With `Cc1ccccc1OCC(=O)Nc1ccc(N2CCN(C(=O)C(C)C)CC2)c(Cl)c1`, the AC50 is 3.98 µM (active).
Consider `O=C(CN1CCCCC1)Nc1cccc([N+](=O)[O-])c1`, for which the “activity, negative = inhibition” value was -20.2%.
As for `CCCc1nc2sc3ccccc3c(=O)c2c(=O)n1CCOC`, the “activity, negative = inhibition” value is -13.7%.
With `CC(=O)N1CCC2(CC1)CN(C(c1ccccc1)c1ccccc1)C2`, the “activity, negative = inhibition” value is 3.24%.
For the compound `CC1CSc2nc3sc4c(c3c(=O)n21)CCCC4` (centres undefined), the AC50 is 14.1 µM (active).
Turning to `CCCCCCCCSc1nnc(CSc2nc3nc(C)cc(C)n3n2)o1`, the AC50 was 17.8 µM (active).
As to `CCN(CC)CCCNC(=O)CC1Sc2ccccc2NC1=O` (centres undefined), the “activity, negative = inhibition” value is -23.3%.
On to `c1ccc(-c2cccc(N3CCC4(CCNCC4)CC3)c2)cc1`, for which the “activity, negative = inhibition” value is -3.68%.
In the case of `O=S(=O)(O)c1nc2ccccc2n1Cc1ccccc1`, the AC50 is 25.1 µM (active).
Same read-out and setting: for `O=C1NC(c2cccc([N+](=O)[O-])c2)=CCN1c1ccccc1O` the value was 1 µM (active).
With `COc1ccc(CNC(=O)c2csc(Cc3ccc(OC)cc3)n2)cc1`, the AC50 is 10 µM (active).
As to `Cc1ccc(CN(C(=O)c2cc3ccccc3oc2=O)C2CCS(=O)(=O)C2)cc1` (centres undefined), the AC50 is 11.2 µM (active).
On to `CS(=O)(=O)Nc1c(O)ccc2c1CCC[C@H]2C1=NCCN1`, for which the “activity, negative = inhibition” value is 13.5%.
As for `COC(=O)[C@@]1(Cc2ccc(OC)cc2)[C@H]2c3cc(C(=O)N4CCCC4)n(CCCNc4ncc(C(F)(F)F)cc4Cl)c3C[C@H]2CN1C(=O)c1ccccc1`, the half-maximal activity concentration (AC50) was 7.94 µM (active).
